LASV entry inh: blocks Lassa virus binding or cell entry | Lassa virus pseudotyped entry inhibition, cell-based qHTS | Potency, µM (top dose mostly 49.2 µM), inactives show top-dose activity change, negative = inhibition, usual class: inhibitors | 18,000 tested, 4.1% active | AID 720533
Marburg entry: inhibitors of Marburg virus binding or entry into cells. Potency, µM (titrated, usually from 49.2 µM), for the others: top-dose activity change, negative = inhibition, usual class: inhibitors. Marburg virus pseudotype entry/binding inhibition, cell-based. 18,000 tested, 6.5% active
* marks the source's active call; other numbers are inactive results; ? = inconclusive; / = not tested or not shown; ! = not confirmed by another sample; [ ] = dose if it differs, or a comment. In the library only some 8.6% were active in any assay of this set; here they are far more common. The call rests on the fitted dose curve; tested in HEK293 cells. On the % scale 0 is the no-effect control and ±100 the full control effect; potency means the concentration at half of the fitted maximal effect.

SMILES	LASV entry inh	Marburg entry
CC(C)=CCCC(C)=CCON=C1C[C@@H](O)[C@@H](O)[C@@H]2[C@H]3C(=O)N(C[C@@H]4CCCO4)C(=O)[C@@H]3CC[C@@H]12	3%[8.59 µM]	-5%[8.59 µM]
CCN1C(=NCc2ccco2)N[C@@H](CCc2ccccc2)[C@H](C(=O)OC)[C@H]1C	43%[8.59 µM]	33%[8.59 µM]
CCC(=O)OC1(c2ccccc2)CCN(C)CC1	-6%[107 µM]	-15%[107 µM]
CC(C(O)c1ccc(O)cc1)N1CCC(Cc2ccccc2)CC1 (centres undefined)	-19%	10µM*
NC[C@@H]1O[C@H](O[C@H]2[C@@H](O)[C@H](O[C@@H]3[C@@H](O)[C@H](N)C[C@H](N)[C@H]3O[C@H]3O[C@H](CN)[C@@H](O)[C@H](O)[C@H]3N)O[C@@H]2CO)[C@H](N)[C@@H](O)[C@@H]1O	-5%	8%
CO[C@H]1C[C@@H]2CC[C@@H](C)[C@@](O)(O2)C(=O)C(=O)N2CCCC[C@H]2C(=O)O[C@H](C(C)C[C@H]2CC[C@@H](O)[C@H](OC)C2)CC(=O)[C@H](C)/C=C(\C)[C@@H](O)[C@@H](OC)C(=O)[C@H](C)C[C@H](C)/C=C/C=C/C=C/1C (some centres undefined)	-21%	?
CC(C)C[C@@H]1NC(=O)[C@H](CCCN)NC(=O)[C@H](C(C)C)NC(=O)[C@@H]2CCCN2C(=O)[C@@H](Cc2ccccc2)NC(=O)[C@H](CC(C)C)NC(=O)[C@H](CCCN)NC(=O)[C@H](C(C)C)NC(=O)[C@@H]2CCCN2C(=O)[C@@H](Cc2ccccc2)NC1=O	32µM*	?
COc1ccc(O[C@H]2C=C[C@@H](c3ccccc3)O[C@H]2COC(=O)CCC(C)=NOC[C@@H](O)COCc2ccco2)cc1	/	10%[8.59 µM]
CC/C(=C(/CC)c1ccc(OP(=O)(O)O)cc1)c1ccc(OP(=O)(O)O)cc1	-14%	8%
CC1O[C@@H](OC2CC[C@@]3(C=O)C4CC[C@]5(C)C(C6=CC(=O)OC6)CC[C@@]5(O)C4CC[C@]3(O)C2)C(O)C(O)C1O (some centres undefined)	0.25µM*	0.2µM*
COc1c2c(c(CC=C(C)C)c3oc(=O)c(-c4ccc(O)cc4)c(O)c13)OC(C)(C)C=C2	-5%	2%
Cc1ccccc1CN1[C@@H](C)[C@@H](c2ccccc2)Oc2c(Cl)cccc2S1(=O)=O	13%	11%
COC(=O)N1CCN(C(=O)Cc2ccc(Cl)c(Cl)c2)C(CN2CCCC2)C1 (centres undefined)	0%	?
CC[C@H](c1ccc(O)cc1)[C@@H](CC)c1ccc(O)cc1	?	14%[17.8 µM]
COCc1cc(O)c(O)c(O)c1-c1c(COC)cc(O)c(O)c1O	-14%	7.9µM*
CC(C)C[C@@H](C=O)NC(=O)[C@H](CC(C)C)NC(=O)[C@H](CC(C)C)NC(=O)OCc1ccccc1	3.5µM*	?
CCN1C(=NCCCCO)N[C@@H](CCc2ccccc2)[C@H](C(=O)OC)[C@H]1C	-8%[8.59 µM]	9%[8.59 µM]
C=CCN(C)C1=NC(c2ccccc2)C(C(=O)OC)=C(C)N1CCOC (centres undefined)	-2%[8.59 µM]	4%[8.59 µM]
Nc1ccc(O)c(C(=O)O)c1	-7%	?
Nc1ccn([C@@H]2O[C@H](CO)[C@@H](O)[C@H]2O)c(=O)n1	-6%	8%
O=c1cc(-c2ccc(O)cc2)oc2cc(O)c([C@@H]3O[C@H](CO)[C@@H](O)[C@H](O)[C@H]3O)c(O)c12	-7%	10%
CC(C)[C@@]1(NC(=O)[C@@H]2C[C@H]3c4cccc5[nH]cc(c45)C[C@@H]3N(C)C2)O[C@]2(O)[C@H]3CCCN3C(=O)CN2C1=O	-12%[17.8 µM]	?
Nc1cccc2c(N)cccc12	-7%[107 µM]	3%[107 µM]
CCN(CC)CCCCCCCCOC(=O)c1cc(OC)c(OC)c(OC)c1	25µM*	13µM*
C=CCCN(Cc1ccc(C)cc1)S(=O)(=O)C=C	26%	19%
SMILES	LASV entry inh	Marburg entry
CC12C=CC(=O)C=C1CCC1C2=CCC2(C)C1CC[C@@H]2C(=O)CN1CCN(c2cc(N3CCCC3)nc(N3CCCC3)n2)CC1 (some centres undefined)	4%	18µM*!
CCN(CC)CCNC(=O)c1c(C)[nH]c(/C=C2\C(=O)Nc3ccc(F)cc32)c1C	?	8.9µM*
OCCOCCN1CCN([C@@H](c2ccccc2)c2ccc(Cl)cc2)CC1	-11%[17.8 µM]	?
COc1cccc(CO[C@H]2C=C[C@@H](c3ccccc3)O[C@H]2CN=[N+]=[N-])c1	25%[8.59 µM]	-17%[8.59 µM]
CCOc1ccc(C=C2SC(=O)N(CCN)C2=O)cc1	13µM*	11µM*
COc1cccc(CO[C@H]2C=C[C@@H](c3ccccc3)O[C@H]2COC(C)=O)c1	0%[8.59 µM]	8%[8.59 µM]
CCN1C(=NCc2ccc(OC)cc2)NC(c2cccc(F)c2)C(C(=O)OC)=C1C (centres undefined)	18%[8.59 µM]	2%[8.59 µM]
Nc1nc(-c2cccc(Cl)c2)c(-c2ccc3ncccc3n2)s1	18%	5%
C=CC[C@@]1(c2ccc(OC)cc2)Oc2ccccc2C2=NCCN=C21	15%[8.59 µM]	?
COc1cc(/C=C\C(=O)N2CCC=CC2=O)cc(OC)c1OC	?	8.9µM*
COc1ccc(COC(=O)NN=C2C[C@@H](O)[C@@H](O)[C@@H]3[C@H]4C(=O)N(C[C@@H]5CCCO5)C(=O)[C@@H]4CC[C@@H]23)cc1	?	6%[8.59 µM]
COc1cc2c(cc1CC=C(C)C)C(=O)C[C@@H](c1ccc(O)cc1)O2	8.9µM*	?
Fc1ccc(-c2ncn(C3CCNCC3)c2-c2ccnc(Oc3ccc4c(c3)OCO4)n2)cc1	?	6.3µM*
COc1ccccc1N1CCN(c2nc(CNC(=O)C3CC34CCCC4)nc3ccccc23)CC1 (centres undefined)	32µM*	?
CC1(C)CN(CCc2ccccc2)C(=O)[C@@H]1CC(=O)Nc1ccc(Br)cc1	-5%	-5%
CC(=O)OC[C@H]1O[C@@H](ON=CC[C@@H]2C=C[C@@H](OC(C)=O)[C@@H](COC(C)=O)O2)[C@@H](OC(C)=O)[C@@H](OC(C)=O)[C@@H]1OC(C)=O	-11%[8.59 µM]	-12%[8.59 µM]
CCc1cn([C@H]2C[C@H](O)[C@@H](CO)O2)c(=O)[nH]c1=O	5%	-9%
FC(F)(F)CNc1nccc(-c2cnn3ncccc23)n1	/	-4%
Cc1ccccc1	-4%	-1%
O[C@H](CCCN1CCN(c2ncc(F)cn2)CC1)c1ccc(F)cc1	0%	-26%
COc1ccc2c(c1)-c1nc(-n3ncc(C(=O)NC[C@@H]4CCCN5CCCC[C@H]45)c3C)ncc1CC2	35µM*	5µM*
FC(F)(F)c1ccc(-c2nc(-c3ccccc3)oc2NCc2ccccc2)cc1	?	-7%[8.59 µM]
CNc1ncnc2c1ncn2[C@@H]1O[C@H](CO)[C@@H](O)[C@@H]1O	-13%[17.8 µM]	7%[17.8 µM]
C=CCN1C(=O)[C@@]2(CC(C)=CC[C@@H](C)O2)c2ccccc21	-4%[8.59 µM]	40%[8.59 µM]
COC(=O)C1=C(C)NC(C)=C(C(=O)O[C@@H]2CCCN(Cc3ccccc3)C2)[C@@H]1c1cccc([N+](=O)[O-])c1	?	14µM*
SMILES	LASV entry inh	Marburg entry
CCN1C(=O)NC(c2ccc(Br)cc2)C(C(=O)OC)=C1C (centres undefined)	4%[8.59 µM]	?
COc1ccccc1C1CN(Cc2c(O)cccc2OC)Cc2ccccc2O1 (centres undefined)	-15%	2%
CCCC[C@]12Cc3cc(OC)c(OC)cc3[C@H](O1)c1c(cc(-c3ccccc3)oc1=O)O2	3%[8.59 µM]	-25%[8.59 µM]
CCCOC(=O)c1cc(O)c(O)c(O)c1	-22%	25µM*
CN(CCCN1c2ccccc2CCc2ccccc21)CC(=O)c1ccc(Cl)cc1	?	7.9µM*
C[C@H]1[C@H]2Cc3ccc(O)cc3[C@]1(C)CCN2CCc1ccccc1	32µM*	18µM*
